This note sets out measurements from PubChem BioAssay (NCI).

About 83,000 compounds went through this panel and 20% of them were active in at least one assay; those are over-represented in the sample as a whole.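 Single-concentration screen, 48 h exposure, 96-well plates. Endpoint: percent growth. Below 10 = active.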 Values without a mark were called inactive. The source made the active and inactive calls.

What all share (assay): NCI-60 one-dose screen, 48 h (100 = growth as untreated, 0 = no growth, -100 = all killed)
Common to all, as to conditions: 10 µM

The subject of assay [1] is NCI-H23 lung.
In assay [2] the test system is NCI-H226 lung.
For assay [3], the system named is NCI-H322M lung.
The test system of assay [4] is HOP-62 NSCLC.
Assay [5] has as its system NCI-H460 lung.
Assay [6] concerns NCI-H522 lung.
Assay [7] has as its system A549/ATCC NSCLC.
For assay [8], the system named is 786-0 renal.
The subject of assay [9] is COLO 205 colon.
Assay [10] deals with DU-145 prostate.
Assay [11] deals with K-562 leukemia.
Assay [12] deals with MALME-3M melanoma.
The test system of assay [13] is MDA-MB-231 breast.
For assay [14], the system named is RXF 393 renal.
Assay [15] deals with SF-268 CNS.
Assay [16] concerns SF-295 CNS.
Assay [17] relates to SF-539 CNS.
The test system of assay [18] is UACC-257 melanoma.
In assay [19] the test system is M14 melanoma.
Assay [20] deals with HCT-15 colon.

As to `O=[N+]([O-])c1cccc(-c2ncc(-c3ccc(Cl)cc3Cl)[nH]2)c1`, the growth in [1] is 104%; in assay [2], 80%; in assay [3], 131%; in assay [4], 45.8%; in [5], 84.1%; in [6], -14% (active). In addition, the growth in assay [7] is 94.4%; in assay [8], 66.8%; in assay [9], 89.4%; in [10] it was 40%; in assay [11], -23.6% (active); in [12], 125%. Moreover, the growth in assay [13] is 67.7%; in [14] it was 95%; in assay [15] it was 54.4%; in assay [16], 93.7%; in assay [17], 101%; in [18] it was 109%. Moreover, the growth is 5.51% (active) in assay [19] and -89.7% (active) in assay [20].
Turning to `COc1ccc(-c2nc(-c3nc4ccc(Cl)cc4[nH]3)c3ccccn23)cc1`, the growth is 84.1% in assay [1]; -45.7% (active) in [2]; 54.6% in [3]; -77.9% (active) in assay [4]; -24.1% (active) in assay [5]; -3.06% (active) in [6]. Also, the growth was -37.4% (active) in [7]; -72.7% (active) in [8]; 76% in assay [9]; 25.6% in assay [10]; 55.8% in assay [11]; -10.8% (active) in assay [12]. Also, the growth in assay [13] is 11.8%; in assay [14] it was -54.8% (active); in assay [15] it was -8.4% (active); in assay [16], 6.74% (active); in assay [17], -13.7% (active); in assay [18], 49.4%. Besides, the growth in assay [19] was 62.3%; in assay [20], 62.8%.
In the case of `COc1cc(NC(=O)c2sc3nc4c(cc3c2N)C(O)CCC4)cc(OC)c1` (stereo not given), the growth was 99.3% in assay [1]; 97.1% in assay [2]; 88.7% in [3]; 65.8% in [4]; 104% in assay [5]; 69% in assay [6]. Also, the growth was 86.1% in [7]; 97.3% in assay [8]; 105% in assay [9]; 108% in assay [10]; 27.9% in assay [11]; 77.6% in assay [12]. In addition, the growth in assay [13] is 88.9%; in assay [14] it was 90.4%; in [15] it was 103%; in [16], 87.5%; in assay [17], 87.7%; in [18] it was 89.2%. In addition, the growth in [19] was 75.4%; in assay [20], 60.1%.
Consider `COc1cccc(C(=O)Nc2ccc(CN3CCc4nc5cc(OC)c(OC)cc5cc43)cc2)c1`, for which the growth is 56.9% in assay [1]; 68.4% in [2]; 61.7% in [3]; 81% in [4]; 9.4% (active) in [5]; 42.7% in assay [6]. For the same compound, the growth in assay [7] was 36.5%; in assay [8], 64.1%; in assay [9], 44.1%; in assay [10], 46.1%; in [11] it was 24.5%; in assay [12], 51.8%. Moreover, the growth in [13] is 48%; in assay [14], 48.7%; in [15], 47%; in [16] it was 65.7%; in [17], 66.5%; in assay [18] it was 35.9%. Also, the figures for the growth in [19] and in [20] were 38.1% and 47.7%, respectively.
Regarding `C#Cc1ccc(-n2c(/C=C/c3cc(OC)cc(OC)c3)nc3ncccc3c2=O)cc1`, the growth in assay [1] was 89%; in assay [2], 65.8%; in assay [3], 72.5%; in assay [4], 48.6%; in assay [5] it was 94.6%; in assay [6], 7.88% (active). Also, the growth in assay [7] is 68.4%; in assay [8], 81%; in assay [9], 117%; in assay [10], 93.2%; in [11], 75.3%; in assay [12], 83.2%. Further, the growth in assay [13] was 53.5%; in assay [14], 64.8%; in assay [15] it was 65.3%; in assay [16], 75.7%; in assay [17] it was 87.8%; in assay [18], 66.3%. The growth in [19] was 81.2%; in assay [20], 82.8%.
For `CCC(=O)N1C/C(=C/c2ccc(OC)cc2)C(=O)/C(=C/c2ccc(OC)cc2)C1`, the growth in [1] was 63.9%; in assay [2], 29.5%; in [3], 111%; in [4], 20.5%; in assay [5], 61.4%; in assay [6] it was 20.6%. For the same compound, the growth in [7] was 32%; in [8], 4.83% (active); in assay [9] it was 27.2%; in assay [10], 18.7%; in assay [11], 1.72% (active); in assay [12], -9.29% (active). In addition, the growth in assay [13] was 19.4%; in assay [14] it was -66.7% (active); in assay [15], 24%; in assay [16], -5.17% (active); in assay [17], 54.7%; in [18], 43.4%. Besides, the growth was -16.5% (active) in [19] and 4.21% (active) in assay [20].
Consider `COc1ccc(S(=O)(=O)Nc2c(/C=C\c3cc(OC)c(OC)c(OC)c3)ccc(OC)c2O)cc1`, for which the growth in assay [1] is 33.1%; in assay [2], 12.9%; in assay [3] it was 40.5%; in [4], 49.1%; in [5], 6.2% (active); in [6], -47.6% (active). Moreover, the growth is 15.6% in assay [7]; 9.56% (active) in assay [8]; 3.21% (active) in [9]; -16.7% (active) in assay [10]; 12.3% in assay [11]; 61.5% in [12]. The growth in assay [13] is 5.46% (active); in assay [14], 33.5%; in assay [15] it was 13.3%; in assay [16] it was 3.31% (active); in assay [17], -28.9% (active); in [18] it was 32.4%. In addition, the growth in assay [19] was 2.65% (active); in [20], 7.33% (active).
